Pol iota inh: blocks human DNA polymerase iota activity; actives 1% (n = 390,000); Potency, µM (titrated, usually from 115 µM), for the others: at the highest dose activity, negative = inhibition, hits mostly inhibitors; Q9UNA4; Pol iota fluorescent replication assay, 10 min; note: potency is the fitted concentration of half-maximal effect
Target sequence (Q9UNA4 whole entry, looked up): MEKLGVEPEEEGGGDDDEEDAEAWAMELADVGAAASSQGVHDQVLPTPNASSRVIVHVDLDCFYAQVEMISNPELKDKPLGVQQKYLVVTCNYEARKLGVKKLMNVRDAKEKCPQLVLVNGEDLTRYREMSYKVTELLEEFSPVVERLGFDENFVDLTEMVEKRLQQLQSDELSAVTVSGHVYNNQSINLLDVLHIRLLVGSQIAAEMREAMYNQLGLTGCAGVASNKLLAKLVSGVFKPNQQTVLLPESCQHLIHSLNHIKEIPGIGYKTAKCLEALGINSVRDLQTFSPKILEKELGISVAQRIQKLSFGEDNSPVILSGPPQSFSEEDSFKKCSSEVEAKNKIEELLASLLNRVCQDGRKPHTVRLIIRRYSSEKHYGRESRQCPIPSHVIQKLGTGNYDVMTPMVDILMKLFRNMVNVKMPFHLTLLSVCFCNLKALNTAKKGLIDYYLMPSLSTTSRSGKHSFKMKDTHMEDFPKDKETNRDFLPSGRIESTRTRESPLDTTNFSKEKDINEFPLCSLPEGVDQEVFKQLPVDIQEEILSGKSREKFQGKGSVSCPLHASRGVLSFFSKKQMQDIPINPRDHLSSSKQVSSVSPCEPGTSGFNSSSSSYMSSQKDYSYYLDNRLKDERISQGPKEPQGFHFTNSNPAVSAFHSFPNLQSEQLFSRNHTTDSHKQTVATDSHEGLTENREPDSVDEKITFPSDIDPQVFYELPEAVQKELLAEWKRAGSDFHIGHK
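Fluorescent replication assay read twice, at 0 min and 10 min after adding 50 nM (final) substrate. Enzyme (10 nM) and compounds were first incubated 15 min at room temperature; enzyme-free buffer wells were negative controls.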
PI5P4Ka inh: PI5P4K alpha (human) kinase inhibition; max response, %; PI5P4Kalpha enzyme, ADP-Glo luminescence, 60 min; active compounds read low; actives 1.2% (n = 330,000); active = max response of -50% or lower; inconclusive = between -30% and -50%; inactive = -30% or higher; note: value at the top dose of about 77 µM; % is set by controls: 0 for no effect and ±100 for the full control effect
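Quantitative HTS of the MLSMR library against PI5P4Kalpha with substrate. ATP added last at 5 microM final; room temperature, 60 minutes. Remaining ATP depleted, ADP converted and read as luminescence.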
Pol beta inh: inhibitors of human DNA polymerase beta. AID 485314. Potency, µM (series often up to 114 µM), for the others: at the highest dose activity change, negative = inhibition, hits mostly inhibitors. P06746. Pol beta primer extension/strand displacement, fluorescence kinetic. actives 1.3% (n = 340,000); note: potency is the fitted concentration of half-maximal effect; % is set by controls: 0 for no effect and ±100 for the full control effect
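Preincubation: enzyme (10 nM) with compound, 15 min, RT. Reaction: substrate added to 50 nM final. Reads: 0 and 10 min. Analysis: normalized, Hill fit.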
Pol eta inh: blocks human DNA polymerase eta activity | Potency, µM (top dose mostly 114 µM), for inactives: at the top dose activity change, negative = inhibition, most hits filed as inhibitors | recombinant Pol eta, fluorescent DNA replication assay | actives 1.2% (n = 390,000) | AID 588591; note: potency is the fitted concentration of half-maximal effect; % is set by controls: 0 for no effect and ±100 for the full control effect
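Pol eta at 10 nM preincubated with compounds 15 min at room temperature; reaction started with fluorescent substrate (50 nM final) and read kinetically at 0 and 10 min.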
WRN inhibitor: WRN helicase (human) inhibition; AID 651768; WRN helicase unwinding, fluorescent forked duplex, kinetic; Potency, µM (titrated, usually from 114 µM), inactives show at the highest dose activity change, negative = inhibition, usual class: inhibitors; actives 0.46% (n = 360,000); Q14191; note: potency is the fitted concentration of half-maximal effect; % is set by controls: 0 for no effect and ±100 for the full control effect; nearly all actives have a fitted effect of over 55% in size
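WRN at 20 nM final was preincubated with compound for 15 min at room temperature; reaction started with 100 nM forked duplex oligonucleotide carrying fluorophore and quencher plus 2 mM ATP (final). Unwinding followed kinetically by red fluorescence (ex 525/em 598 nm).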
POLK inh: inhibitors of human DNA polymerase kappa; actives 0.53% (n = 400,000); Q9UBT6; Potency, µM (highest dose often 107 µM), without a hit: at the top dose activity, negative = inhibition, usual class: inhibitors; AID 588579; purified Pol kappa, fluorescent DNA synthesis assay, 10 min; note: potency is the fitted concentration of half-maximal effect; % is set by controls: 0 for no effect and ±100 for the full control effect
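Activity was followed as the change in fluorescence between reads at 0 and 10 min after starting the reaction with 50 nM substrate. Beforehand, 10 nM polymerase had been preincubated with compound for 15 min at room temperature.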
* hit, by the source's call; u = inconclusive; x = no result given; [ ] = another dose, or the depositor's remark. Sampled rows, rich in hits. Any-hit rate of the full collection: about 2.8%. Unless noted, calls come from the whole dose curve; as a rule, active = well fitted curve in the direction sought with a large enough effect; inconclusive = small, poorly fitted or top-dose-only effect, or another doubt; inactive = no such curve, though single readings can be large; an effect the other way counts as inactive or inconclusive.

SMILES	Pol iota inh	PI5P4Ka inh	Pol beta inh	Pol eta inh	WRN inhibitor	POLK inh
Cc1ccc(NCc2cccc(B(O)O)c2)cc1	-28.8%	1.2	x	-12.1%	-6.8%	-14.2%
CCOC1=C/C(=C/c2c(N)n3nc(S(=O)(=O)CC)sc3nc2=O)C=CC1=O	u	-55.9*	-14.3%	u	-12.1%	-19.2%
O=C1c2ccccc2C(=O)c2c1cccc2-n1nnc2ccccc21	61.3%	-0.2	-0.9%	-12.0%	-3.9%	2.8%
O=[N+]([O-])c1c(NCc2ccco2)ccc2nonc12	63.1%	-0.1	3.16µM*	-19.2%	4.1%	1.3%
O=C(Cn1ncc(Cl)c(Cl)c1=O)c1ccc2c(c1)OCCO2	u	-25.4	x	u	-5.7%	-20.9%
O=c1c2ccccc2nc(/C=C/c2ccccc2)n1CCc1ccccc1	5.0%	-1.3	12.3%	-7.9%	3.2%	-17.0%
COc1ccc(CCNC(=O)Cc2c(Cl)cccc2Cl)cc1	97.5%	-0.6	-1.7%	-10.0%	-5.7%	-8.4%
CCCN1C(=O)/C(=C/c2c(N3CCNC(=O)C3CC(=O)OC)nc3c(C)cccn3c2=O)SC1=S (stereo not drawn)	x	x	89.1µM*	x	x	x
COc1cc(/C=C(\C#N)C(=O)N2CCOCC2)cc(Br)c1O	4.7%	-61.5*	0.1%	-18.1%	-3.1%	-7.2%
COC(=O)CCCC1=CC2=CC(=O)C(C)(OC(=O)c3cccs3)C(=O)C2=CN1CCCCO (stereo not drawn)	22.4µM*	1.3	12.7%	-12.8%	3.0%	-7.3%
Cc1ccc(NC(=O)COc2ccccc2C(=O)Nc2ccccc2)cc1	8.6%	x	x	x	x	-6.2%
COc1cccc(NC(=O)COC(=O)c2ccc(S(=O)(=O)NCc3ccco3)cc2)c1	u	-6.7	u	8.91µM*	-15.4%[57.1 µM]	u
CN(/C=C/C(=C\C=[N+](C)c1ccccc1)OCCCS(=O)(=O)[O-])c1ccccc1	u	-3.6	50.1µM*	-4.1%	-31.0%	u
CCCc1ccc(C(=O)NNc2cc(Cl)ccc2Cl)cc1	-10.9%[58.9 µM]	-0.1	23.4%	-27.1%	-0.8%	-14.0%
O=C(CSc1ccc(-c2ccco2)nn1)Nc1ccc(F)cc1F	u	-29.8	-0.6%	-17.5%	-30.9%	-25.3%
O=C1C(c2c(O)[nH]c3ccccc23)=Nc2ccccc21	37.8%	-0.5	5.6%	1.5%	-4.2%	-6.2%
Nc1c(/C=C2\C=Nc3ccccc32)c(=O)nc2sc(CC(=O)N3CCOCC3)nn12	4.3%	-52.8*	1.8%	-14.7%	-12.3%	-2.8%
Cc1ccc(NC(=O)CSC2=C(C#N)C(c3ccco3)C3=C(CCCC3=O)N2)cc1 (stereo not drawn)	u	-10.1	2.8%	-5.6%	-7.3%	-6.2%
CCN(CC)c1ccc(/C=C/C2=C3C=CC=CC3NC=C2)cc1 (stereo not drawn)	1.26µM*	x	x	x	x	-20.5%
Cc1cccc(-c2nc(SCC(=O)Nc3cccc(C(F)(F)F)c3)n3[nH]c(=O)cc3n2)c1	u	x	39.8µM*	-19.5%	x	-26.4%
CN1/C(=C\C=O)C(C)(C)c2ccccc21	60.8%	-6.4	4.6%	-4.3%	0.5%	-1.9%
CCCC/C=C1/CCC(CN(C)C)C1=O (stereo not drawn)	1.6%	-0.3	x	1.3%	u	-10.9%
CCCCCCc1ccc(C(=O)CCN(C)C)cc1	-3.7%	x	x	x	x	12.2%
CCOC(=O)c1cccc(NC(=O)CSc2cc(=O)n(C)c3ccccc23)c1	-7.7%	x	-1.5%	1.6%	x	-21.7%
COc1ccc(C(=O)NCC(=O)OCc2ccc(Br)cc2)cc1	-21.9%	-0.1	21.1%	-6.1%	2.8%	3.3%
SMILES	Pol iota inh	PI5P4Ka inh	Pol beta inh	Pol eta inh	WRN inhibitor	POLK inh
COc1ccc(NC(=O)c2cc3c(COC(C)=O)cnc(C)c3oc2=Nc2cccc(C(=O)O)c2)c(OC)c1	-22.9%	0.6	-26.3%	3.16µM*	-6.8%	-5.7%
Cc1cc2oc3ccc(NCCCn4ccnc4)cc3c(=O)c2cc1C	22.4µM*	3.7	x	56.2µM*	-27.9%	-41.2%
O=C(COc1ccc(Cl)cc1)Nc1cccc(S(=O)(=O)NC2=NCCCCC2)c1	16.5%	-0.2	x	-19.3%	1.5%	-4.6%
Cc1ccc(NC(=O)Cn2cc(C(=O)c3ccco3)c3ccccc32)cc1	79.4µM*	x	11.2µM*	-5.4%	x	-3.5%[60.1 µM]
C#CCOCCOCCOCCNc1nc(N2CCN(C(=O)CCCCCCCCCCNC(=O)Cn3cc(CCCCCN)nn3)CC2)nc(N2CCN(C(=O)CCCCCCCCCCNC(=O)[C@H]([C@@H](C)CC)n3cc(CCCCCN)nn3)CC2)n1	u	u	x	u	56.2µM*	7.4%
O=c1c(S(=O)(=O)c2cccc(Cl)c2)cn(Cc2ccccc2)c2cc(N3CCOCC3)c(F)cc12	7.9%	x	7.3%	-9.6%	x	-6.8%
O=C(/C=C/c1cc[n+](CC(=O)c2ccc3cccc4c3c2CC4)cc1)c1ccc2cccc3c2c1CC3	116.9%	-69.0*	12.4%	u	-11.0%	-7.0%
COc1ccc(S(=O)(=O)NCC2CCCN(C(=O)CCSC)C2)cc1 (stereo not drawn)	33.2%	-2.2	u	-15.4%	-7.2%	-3.2%
COc1cccc(N=Nc2c(=O)[nH]n3c(=O)c4c([nH]c23)CCC4)c1	u	u	u	50.1µM*	u	-30.7%
C=CCc1ccccc1OCCSc1nc2ccc([N+](=O)[O-])cc2s1	6.5%	-3.7	22.3%	-5.4%	-13.3%	-14.9%
Oc1ccccc1C=NC1=NN(c2cccc(C(F)(F)F)c2)CC1	28.7%	x	-18.2%	-19.8%	8.6%	-10.5%
O=C(Nc1ccc(O)c2c(=O)cc(-c3ccccc3Cl)oc12)c1cc(Cl)cc(Cl)c1	12.8%	x	x	x	x	-26.2%
COc1cc(S(=O)(=O)O)c(C)cc1N=Nc1c(O)ccc2cc(S(=O)(=O)O)ccc12	44.7µM*	x	x	x	x	79.4µM*
Clc1ccc(-c2nnc3sc(Cc4cccs4)nn23)c(Cl)c1	12.5%	-29.5	u	-17.2%	-2.7%	-13.4%
OC[C@@H]1O[C@@H](O)[C@H](O)[C@H](O)[C@@H]1O	x	x	x	x	x	15.5%[60.1 µM]
Cc1ccc(S(=O)(=O)NN2C(=O)/C(=C/c3ccc(C(=O)O)cc3)SC2=S)cc1	12.6µM*	-57.0*	16.4%	-22.8%	-35.3%	u

Source: PubChem BioAssay (National Center for Advancing Translational Sciences (NCATS))
